Inconclusive results are not listed. The source made the active and inactive calls. The calls were made as follows: active = hit-call score of the fitted dose curve at least 0.9, where 1 is the maximum; inconclusive = response in the unintended direction; inactive = score below 0.9.
The compounds below were run against human Retinoid X Receptor beta (RXRb), RXRB (gene 6257) (UniProt P28702) (assay: ATG_hRXRb_EcoTox2: Attagene TRANS-FACTORIAL EcoTox-2 HepG2 Assay for human Retinoid X Receptor beta (RXRb)).
Sequence of human Retinoid X Receptor beta (RXRb), RXRB (gene 6257) (P28702 whole entry, looked up): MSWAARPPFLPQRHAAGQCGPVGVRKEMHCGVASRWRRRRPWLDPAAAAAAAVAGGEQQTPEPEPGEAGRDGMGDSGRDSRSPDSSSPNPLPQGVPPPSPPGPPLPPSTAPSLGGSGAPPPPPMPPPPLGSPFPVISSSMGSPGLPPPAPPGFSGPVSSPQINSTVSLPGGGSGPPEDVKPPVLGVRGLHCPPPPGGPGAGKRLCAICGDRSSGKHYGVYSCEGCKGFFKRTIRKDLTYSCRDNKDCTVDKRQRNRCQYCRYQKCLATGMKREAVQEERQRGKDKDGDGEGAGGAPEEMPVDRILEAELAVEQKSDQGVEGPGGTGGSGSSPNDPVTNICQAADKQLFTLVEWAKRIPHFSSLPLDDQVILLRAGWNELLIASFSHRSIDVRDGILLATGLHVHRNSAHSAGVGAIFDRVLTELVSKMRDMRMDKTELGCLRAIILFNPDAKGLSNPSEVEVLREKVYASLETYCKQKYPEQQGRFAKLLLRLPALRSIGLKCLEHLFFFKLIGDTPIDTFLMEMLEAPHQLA
Protocol: ATG_EcoTox2 is a cell-based, multiplexed assay created by modifying the existing Attagene TRANS-FACTORIAL system to include a panel of nuclear receptors from some or all the following species: human (Homo sapiens), african clawed frog (Xenopus laevis), rainbow trout (Oncorhynchus mykiss), japanese medaka (Oryzias latipes), and zebrafish (Danio rerio). The ECOTOX2-FACTORIAL format uses HepG2, a human liver cell line, with measurements taken at 24 hours after chemical dosing in a 24-well plate. ATG_hRXRb_EcoTox2 is one of 29 assay components calculated in the ATG_EcoTox2 assay. It is designed to make measurements of mRNA induction, a form of inducible reporter, as detected with fluorescence intensity signals by Reverse transcription polymerase chain reaction (RT-PCR) and Capillary electrophoresis technology.The assay endpoint ATG_hRXRb_EcoTox2 was analyzed in the positive analysis fitting direction relative to DMSO as the negative control and baseline of activity. Using a type of inducible reporter, measures of mRNA for gain-of-signal activity can be used to understand the reporter gene at the transcription factor-level as they relate to the gene RXRb. Furthermore, this assay endpoint can be referred to as a primary readout, because this assay has produced multiple assay endpoints where this one serves a reporter gene function. To generalize the intended target to other relatable targets, this assay endpoint is annotated to the nuclear receptor intended target family, where the subfamily is non-steroidal.
Human liver HepG2 cells are transiently transfected with multiple reporter transcription units (MRTUs) in 6-well plates using FuGene 6 reagent (Roche; 3 ml FuGene/1 mg DNA). The MRTU constructs are regulated by a cis-regulating element (promoter). Each RTU expresses a GAL4-UAS that regulates the transcription of a nearby target reporter gene sequence. A major difference between the CIS and TRANS system is that in CIS activities of endogenous TFs are measured, whereas the TRANS assay evaluates changes in activities of exogenous, chimeric NR-Gal4 proteins. […] At the end of 24 hour incubation, total RNA was isolated using TriZol reagent (Invitrogen). The isolated RNA is then reverse-transcribed using oligo(dT) primer and Mo-MLV reverse transcriptase (Invitrogen) with DNAse I (Ambion) treatment for 30 min. The one-tenth of the produced cDNA was amplified by PCR using Taq DNA polymerase (Invitrogen) and two reporter sequence-specific primers. […] The fragments were purified using Qiaquick PCR columns (Qiagen), analyzed on an ABI 3130xL genetic analyzer (Applied Biosystems) with peak positions identified by using a set of X-rhodamine (ROX)-labeled MapMarker1000 molecular weight standards (BioVentures). […]

Row | SMILES | outcome | AC50
1 | O=S(=O)(O)C(F)(F)C(F)(F)C(F)(F)C(F)(F)C(F)(F)C(F)(F)F | inactive | –
2 | [Cl][Sn]([c]1ccccc1)([c]1ccccc1)[c]1ccccc1 | – | 0.041 µM (active)
3 | CCCCOCN(C(=O)CCl)c1c(CC)cccc1CC | – | 36.6 µM (active)
4 | O=C(O)C(F)(F)C(F)(F)C(F)(F)C(F)(F)C(F)(F)C(F)(F)C(F)(F)F | – | 29 µM (active)
